In the library only some 2.4% were active in any assay of this set; here they are far more common.
Insulin prom inh: inhibitors of insulin promoter-driven GFP, primary screen, imaging, TRM-6 cells (human fetal islet line), eGFP reporter, cell count | 0.9% of 130,000 active | inhibition, % at 2 µM | reporter expression induced with tamoxifen;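 active = inhibition above the mean plus 3 SD, with well images judged a real hit on visual review, cut at about 60% in these data, passing the limit was not always enough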
S1P3 antagonist: S1P3 receptor antagonists, primary screen, cell-based; Sphingosine 1-phosphate receptor 3 (Homo sapiens), Q99500; CHO S1P3 NFAT-BLA reporter, FRET fluorescence, antagonist mode; inhibition, % at 4.98 µM; 0.27% of 170,000 active; AID 485, 2006;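 active = inhibition above the plate cutoff, the mean inhibition of test wells on that plate plus 3 SD, cut at about 28% in these data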;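 also: cells challenged with S1P at its EC80 of 0.8 µM; blue over green emission ratio from cleaved BLA substrate after 4 h stimulation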
Target sequence (Q99500 whole entry, looked up): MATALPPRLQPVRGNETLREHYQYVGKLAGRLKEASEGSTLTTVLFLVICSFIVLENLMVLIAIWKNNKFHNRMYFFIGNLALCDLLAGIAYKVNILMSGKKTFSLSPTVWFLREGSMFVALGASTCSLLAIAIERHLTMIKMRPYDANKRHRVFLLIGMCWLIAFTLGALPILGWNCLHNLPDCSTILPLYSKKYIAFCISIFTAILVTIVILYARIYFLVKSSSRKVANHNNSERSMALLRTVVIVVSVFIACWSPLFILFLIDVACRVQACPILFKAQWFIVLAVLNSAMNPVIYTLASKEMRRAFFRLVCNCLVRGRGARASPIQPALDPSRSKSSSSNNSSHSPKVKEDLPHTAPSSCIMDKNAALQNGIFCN
S1P4 antag: S1P4 receptor antagonists, primary screen, cell-based; inhibition, % at 4.98 µM; 0.26% of 220,000 active; Sphingosine 1-phosphate receptor 4 (Homo sapiens), O95977; AID 1510, 2009; S1P4-expressing cells, antagonist mode, reporter read-out; in the data active = inhibition above about 29%
EP2 mod: EP2 receptor modulators, cAMP readout, primary screen, cell-based, HTRF cAMP, PGE2 stimulation; AID 940, 2007; 0.83% of 260,000 active; EP2-expressing cells, cAMP HTRF FRET, PGE2 co-stimulation; induction, % at 25 µM; Prostaglandin E2 receptor EP2 subtype (Homo sapiens), P43116;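 active = compounds whose cAMP rise, as percent of the full-agonist control response, exceeds 60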;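 also: rat C6 glioma line stably carrying human EP2 under a CMV promoter; the protocol text gives 20 µM as final concentration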
S1P4 agonist: S1P4 receptor agonists, primary screen, cell-based; Sphingosine 1-phosphate receptor 4 (Homo sapiens), O95977; S1P4-expressing cell line, agonist reporter assay; activation, % at 4.98 µM; 0.35% of 220,000 active; AID 1509, 2009; in the data active = activation above about 11%
PGE2 EP2 inh: human EP2 receptor antagonists, primary screen, TR-FRET cAMP, C6 glioma cells. AID 1422, 2008. Prostaglandin E2 receptor EP2 subtype (Homo sapiens), P43116. inhibition, % at 25 µM. 0.52% of 260,000 active. C6 glioma cells expressing human EP2; cells stimulated with saturating PGE2;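 active = percent inhibition above 40 after rounding to a whole number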;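 also: rat C6 glioma host cells with rolipram phosphodiesterase inhibitor present; the protocol text gives 20 µM as final concentration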
A number is an active result; – = inactive; · = no result shown; ! = not active in a repeat.

SMILES	Insulin prom inh	S1P3 antagonist	S1P4 antag	EP2 mod	S1P4 agonist	PGE2 EP2 inh
COc1cccc(CN2CCN(C(=O)Cc3n[nH]c(=O)c4ccccc34)[C@@H](C)C2)c1	·	·	·	–	·	·
Cc1[nH]c2ccc(F)cc2c1CC(=O)N(CCN(C)C)Cc1ccc(F)cc1	·	·	·	–	·	–
C[N+]1(C)[C@@H]2CC[C@H]1CC(OC(=O)[C@@H](CO)c1ccccc1)C2 (stereo not given in full)	·	·	·	–	·	50
C[C@]12CC[C@@H]3c4ccc(O)c(O)c4CC[C@H]3[C@@H]1CC[C@@H]2O	·	–	–	–	–	89.0
Cc1nn(CCC#N)c2c1P(=S)(N1CCCC1)OC(c1ccc(F)cc1)=N2 (stereo not given)	·	74.4	–	–	–	–
CCOc1cc(CN2CCN(C(=O)COc3cccc(C)c3)CC2)ccc1OC	·	·	·	–	·	–
O=c1oc2ccccc2c(O)c1C(c1ccc([N+](=O)[O-])cc1)c1c(O)c2ccccc2oc1=O	–	–	–	–	–	–
CCCN1C2CCCC1CC(NC(=O)C1CC1)C2 (stereo not given)	·	·	·	–	·	–
O=[As](O)(O)c1ccc(Cc2ccc([As](=O)(O)O)cc2)cc1	·	·	·	–	·	93
O=C(C[C@H](c1ccccc1)c1c(O)c2ccccc2oc1=O)c1ccccc1	·	·	·	–	·	45.7
COc1ccc2c(c1O)-c1c(OC)c(OC)cc3c1[C@H](C2)N(C)CC3	·	·	·	–	·	–
CCC(Oc1ccccc1F)C(=O)N1CCC(C(C)=O)(c2ccccc2)CC1 (stereo not given)	·	·	·	–	·	–
CC1(C)N=C(N)N=C(N)N1c1cccc(C(=O)Nc2ccc(S(=O)(=O)F)cc2)c1	·	·	·	–	·	52
CC(Cc1ccccn1)N(C)Cc1cnc(N2CCCCC2)nc1 (stereo not given)	·	·	·	–	·	–
CCNC(=O)[C@H]1O[C@@H](n2cnc3c(N)ncnc32)[C@H](O)[C@@H]1O	·	–	–	–	–	–
COc1cc2cc(c1Cl)N(C)C(=O)C[C@H](OC(=O)C(C)C)[C@]1(C)O[C@H]1[C@@H](C)[C@H]1C[C@](O)(NC(=O)O1)[C@@H](OC)/C=C\C=C(\C)C2	·	·	·	–	·	52.2
COc1ccc(C2=NCC(=O)N(CC(=O)N3CCCC3)c3sc(C)c(C)c32)cc1	·	·	·	–	·	–
CC(C)[C@]12O[C@H]1[C@@H]1O[C@]13[C@]1(O[C@H]1C[C@H]1C4=C(CC[C@@]13C)C(=O)OC4)[C@@H]2O	·	104.7	107.1	·	–	–
Cc1nn(Cc2ccccc2Cl)c(Cl)c1C(=O)OCC(=O)NCc1ccco1	–	–	–	–	–	–
CCCOc1c(CN2C3CCC2CC(O)(c2nccn2C)C3)cccc1OC (stereo not given)	·	·	·	–	·	–
N[C@H](Cc1ccc2oc3cc(=O)c4ccccc4c-3nc2c1)C(=O)O	·	·	·	–	·	68
NC1(CO)COC(c2cccnc2)OC1 (stereo not given)	·	·	·	–	·	–
CN1CCN(c2ccc(S(C)(=O)=O)cc2[N+](=O)[O-])CC1	–	–	–	–	–	–
CSc1ccc2c(c1)c(CCN)c(C)n2Cc1ccccc1Cl	·	·	·	–	·	104.4
CC1Oc2cc3c(-c4c(O)cc(O)c5c(O)c6c(cc45)OC(C)C(C)C6=O)c(O)cc(O)c3c(O)c2C(=O)C1C (stereo not given)	·	43	–	–	–	–
CCC(CC)N1CCN(C(=O)COc2ccc(OC)cc2)CC1	·	·	·	–	·	–
CN(C)c1cccc2c(C#N)ccc(N(C)C)c12	86.7	–	–	–	–	–
O=C(CN1C(=O)CN=C(c2ccsc2)c2c1sc1c2CCCC1)N1CCCCC1	·	·	·	–	·	–
CC1(C)CC(=N[N-]C(N)=[SH+])CC(C)(C)N1.CC1(C)CC(=N[N-]C(N)=[SH+])CC(C)(C)N1.[Ni]	·	·	·	–	·	51
Nc1c(C(=O)Nc2ccc([As](=O)(O)O)cc2)cnc2nnnn12	·	·	·	–	·	52.2

Compound activity: PubChem, several laboratories
